Measured values taken from PubChem BioAssay (NCATS).
“And” between values parts separate entries of the source, which are not always exact repeats. Equal values may be shown once. Results filed as inconclusive are left out. The source made the active and inactive calls. Unless noted, the call rests on the fitted dose curve; in most records, active means well fitted curve in either direction with a large enough effect (not every such curve was filed as active); inconclusive means small, poorly fitted or top-dose-only effect, or another doubt; inactive means flat fitted curve, though single readings scatter.

What was measured:
[1] = biological target: Lysosomal acid glucosylceramidase (Homo sapiens) (UniProt P04062); test: Glucocerebrosidase-p2 (AID 348; in the data active means potency below about 10 µM; further: potency means the concentration at half of the fitted maximal effect); conditions: purified GBA, blue fluorogenic substrate, 40 min
Chain of Lysosomal acid glucosylceramidase (Homo sapiens) (P04062 whole entry, looked up): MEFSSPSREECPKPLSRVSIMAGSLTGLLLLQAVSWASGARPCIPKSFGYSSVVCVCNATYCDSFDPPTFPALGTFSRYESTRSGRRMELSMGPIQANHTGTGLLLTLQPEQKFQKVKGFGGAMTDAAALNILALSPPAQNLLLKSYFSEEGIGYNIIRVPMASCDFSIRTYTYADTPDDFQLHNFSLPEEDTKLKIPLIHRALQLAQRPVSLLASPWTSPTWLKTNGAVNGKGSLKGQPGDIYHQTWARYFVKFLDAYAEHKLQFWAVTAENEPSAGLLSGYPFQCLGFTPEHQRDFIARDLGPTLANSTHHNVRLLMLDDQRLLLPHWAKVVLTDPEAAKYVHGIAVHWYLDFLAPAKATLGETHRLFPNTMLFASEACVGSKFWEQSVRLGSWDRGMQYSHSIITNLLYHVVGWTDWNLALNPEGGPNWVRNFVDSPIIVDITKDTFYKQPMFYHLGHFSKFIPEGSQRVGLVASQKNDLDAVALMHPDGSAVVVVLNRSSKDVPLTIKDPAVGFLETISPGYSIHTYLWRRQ
Summary of the method: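 Normal human glucocerebrosidase (0.2 nM) with blue fluorogenic substrate (80 uM final) in citrate/phosphate pH 5.9 with 10mM sodium taurocholate, 0.01% tween-20; 40 min RT, NaOH/glycine stop; fluorescence Ex 365/Em 440; AC50 from a titration from 0.6 nM upwards.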

[2] = AP1 Signaling Pathway (AID 357); conditions: ME-180 AP-1-bla reporter, EGF-induced, beta-lactamase ratio, 5 h;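 further: ME-180 reporter cells stimulated with EGF at its EC50 level; on the % scale 0 is the no-effect control and ±100 the full control effect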
Summary of the method: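 Titration-series screen for positive or negative modulators of EC50 EGF-induced signaling in ME-180 cells carrying an AP-1-driven beta-lactamase reporter. After 5 hours at 37 degrees Celsius, CCF4 460nm/530nm emission ratio gave %Activity; AC50 values derived.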

[3] = NFAT Signaling Pathway (AID 444); conditions: Jurkat NFAT-bla M1, carbachol, beta-lactamase ratio, 5 h;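 further: carbachol stimulus at about its EC50 of 1 µM final; on the % scale 0 is the no-effect control and ±100 the full control effect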
Summary of the method: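 Jurkat cells carrying an NFAT-driven β-lactamase reporter and co-transfected muscarinic M1 receptor were treated with compound plus carbachol (1 uM final, an EC50 level) for 5 h at 37 °C. CCF4 loading followed for 1 h at RT; 460/530 nm ratio gave %activity.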

[4] = Stat Signaling Pathway (AID 446); conditions: ME-180 (cervical carcinoma) SIE beta-lactamase reporter, IL-6 stimulated, 5 h;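 further: ME-180 cervical cancer cells given 40 pM IL-6 alongside compound; SIE-controlled beta-lactamase reporter measured as 460/530 nm FRET emission ratio; on the % scale 0 is the no-effect control and ±100 the full control effect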
Summary of the method: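 Normalization used AC90 stimulation (300 pM IL-6) and AC90 inhibition (125 nM pan-JAK inhibitor at 40 pM IL-6). The underlying signal is SIE-driven beta-lactamase in ME-180 cells after 5 h IL-6 exposure with compound.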

[5] = biological target: Glucocorticoid receptor (Homo sapiens) (UniProt P04150); test: GR-GFP Redistribution (AID 450;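 active means compounds whose dose series gives a full or clear partial fitted curve of increased nuclear translocation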; further: potency means the concentration at half of the fitted maximal effect); conditions: U2OS GR-GFP nuclear translocation, laser cytometry, 2 h
Chain of Glucocorticoid receptor (Homo sapiens) (P04150 whole entry, looked up, the tested form may be a part): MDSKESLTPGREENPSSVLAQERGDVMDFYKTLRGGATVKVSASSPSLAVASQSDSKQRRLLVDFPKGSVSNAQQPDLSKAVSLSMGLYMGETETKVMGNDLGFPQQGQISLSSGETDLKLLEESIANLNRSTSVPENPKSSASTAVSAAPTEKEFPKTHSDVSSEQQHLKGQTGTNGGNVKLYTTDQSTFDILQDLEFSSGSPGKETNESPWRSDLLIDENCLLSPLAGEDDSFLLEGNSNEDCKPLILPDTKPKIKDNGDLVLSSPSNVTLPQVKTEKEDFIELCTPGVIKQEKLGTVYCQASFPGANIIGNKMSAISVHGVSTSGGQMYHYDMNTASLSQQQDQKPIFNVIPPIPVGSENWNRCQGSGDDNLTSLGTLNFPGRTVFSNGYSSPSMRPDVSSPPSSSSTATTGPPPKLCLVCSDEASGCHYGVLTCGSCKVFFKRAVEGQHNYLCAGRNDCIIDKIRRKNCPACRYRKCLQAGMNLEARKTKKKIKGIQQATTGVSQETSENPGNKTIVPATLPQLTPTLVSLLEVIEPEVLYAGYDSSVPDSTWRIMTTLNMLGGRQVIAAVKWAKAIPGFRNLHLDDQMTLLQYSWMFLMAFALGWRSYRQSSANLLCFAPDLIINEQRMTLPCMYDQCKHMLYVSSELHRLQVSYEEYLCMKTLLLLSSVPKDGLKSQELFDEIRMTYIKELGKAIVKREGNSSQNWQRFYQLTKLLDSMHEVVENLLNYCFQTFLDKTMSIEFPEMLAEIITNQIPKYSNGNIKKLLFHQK

[6] = biological target: Mitogen-activated protein kinase 10 (Mus musculus) (UniProt Q61831); test: JNK3 AlphaScreen Assay (AID 530); conditions: JNK3 lysate, c-Jun phosphorylation; series mostly up to 57.1 µM;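 further: kinase came from lysate of stimulated human HepG2 cells; signal reports phosphorylation of biotinylated GST-cJun 1-79 at Ser73 with 10 µM ATP; on the % scale 0 is the no-effect control and ±100 the full control effect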
Summary of the method: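 Biotinylated GST-cJun(1-79) served as substrate for JNK3 in HepG2 lysates stimulated with IL-1beta and TNF-alpha. ATP was 10 uM final, pH 7.6. Ser73 phosphorylation was quantified by AlphaScreen (680 nm excitation).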

[7] = biological target: 3',5'-cyclic-AMP phosphodiesterase 4B (Homo sapiens) (UniProt Q07343); test: qHTS Assay for Inhibitors of PDE-IV (AID 607; active means well fitted activation curve with a large enough effect in the main read-out, with a control signal flat, not every such curve was filed as active; further: % of control where 0% means no effect); conditions: HEK293 ACTOne CNG channel cells, membrane potential fluorescence; series mostly up to 22.9 µM
Chain of 3',5'-cyclic-AMP phosphodiesterase 4B (Homo sapiens) (Q07343 whole entry, looked up): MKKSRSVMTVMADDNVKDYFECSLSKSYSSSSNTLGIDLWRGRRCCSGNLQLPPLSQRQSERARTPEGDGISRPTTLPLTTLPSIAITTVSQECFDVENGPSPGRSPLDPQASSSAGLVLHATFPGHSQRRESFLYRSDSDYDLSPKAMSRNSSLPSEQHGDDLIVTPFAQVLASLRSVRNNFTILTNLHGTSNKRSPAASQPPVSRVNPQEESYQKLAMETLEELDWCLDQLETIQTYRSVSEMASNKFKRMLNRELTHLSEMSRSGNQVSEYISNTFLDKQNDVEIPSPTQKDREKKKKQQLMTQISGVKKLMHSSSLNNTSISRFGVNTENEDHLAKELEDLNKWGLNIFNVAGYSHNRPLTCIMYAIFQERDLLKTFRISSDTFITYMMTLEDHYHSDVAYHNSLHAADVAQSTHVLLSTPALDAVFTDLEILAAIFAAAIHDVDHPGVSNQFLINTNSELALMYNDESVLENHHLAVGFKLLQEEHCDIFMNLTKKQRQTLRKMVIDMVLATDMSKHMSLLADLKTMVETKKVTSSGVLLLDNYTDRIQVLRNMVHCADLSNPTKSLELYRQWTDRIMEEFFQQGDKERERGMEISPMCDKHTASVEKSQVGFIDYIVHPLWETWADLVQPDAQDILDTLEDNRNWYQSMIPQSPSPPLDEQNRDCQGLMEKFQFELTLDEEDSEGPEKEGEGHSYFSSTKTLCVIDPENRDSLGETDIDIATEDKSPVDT
Summary of the method: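 HEK293 ACTOne cells with CNG channel (1000/well), endogenous PDE4; membrane potential dye, compounds up to 22.9 uM final. Fluorescence Ex 535/Em 590; RO 20-1724 (100 uM final) as reference.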

[8] = biological target: Cytochrome P450 1A2 (Homo sapiens) (UniProt P05177); test: p450-cyp1a2 (AID 410; calls by dose curve;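 further: -100% = full effect of reference inhibitor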); conditions: recombinant CYP1A2, luciferin-ME demethylation, luminescence; series mostly up to 11.4 µM
Chain of Cytochrome P450 1A2 (Homo sapiens) (P05177 whole entry, looked up): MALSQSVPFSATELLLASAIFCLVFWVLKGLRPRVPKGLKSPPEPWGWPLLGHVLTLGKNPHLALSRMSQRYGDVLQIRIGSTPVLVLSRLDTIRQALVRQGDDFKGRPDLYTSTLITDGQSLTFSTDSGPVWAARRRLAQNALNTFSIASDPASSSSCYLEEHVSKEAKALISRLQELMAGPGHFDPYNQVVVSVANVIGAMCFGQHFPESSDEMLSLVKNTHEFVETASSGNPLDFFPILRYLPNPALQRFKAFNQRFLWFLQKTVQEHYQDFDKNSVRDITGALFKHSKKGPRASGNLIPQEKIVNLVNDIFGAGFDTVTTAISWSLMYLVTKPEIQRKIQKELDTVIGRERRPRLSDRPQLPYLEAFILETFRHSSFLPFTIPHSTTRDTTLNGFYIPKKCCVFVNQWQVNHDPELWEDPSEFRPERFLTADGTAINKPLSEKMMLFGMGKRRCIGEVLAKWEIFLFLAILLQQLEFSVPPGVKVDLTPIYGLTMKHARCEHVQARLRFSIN
Summary of the method: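 20nM CYP1A2, 100uM Luciferin-ME (=Km), 100mM KPO4; cpd 10 min RT; +NADPH regen, 60 min RT; stop/detect 20 min; luminescence. Normalized to furafylline 57 uM = full inhibition.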

[9] = biological target: Glucocorticoid receptor (Homo sapiens) (UniProt P04150); test: GR-EFC Redistribution (AID 451; calls by dose curve; further: potency means the concentration at half of the fitted maximal effect); conditions: CHO-K1 GR-EFC translocation, beta-gal luminescence, 2 h
Summary of the method: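 CHO-K1 cells stably expressing nuclear-localized β-gal enzyme acceptor and GR fused C-terminally to the enzyme donor fragment; ligand-driven nuclear translocation restores β-gal by complementation. Compounds titrated up to 46 uM final, 2 h at 37 °C; luminescence read.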

[10] = biological target: Guanine nucleotide-binding protein G(i) subunit alpha-1 (Homo sapiens) (UniProt P63096); test: qHTS Assay for Inhibitors of RGS12 GoLoco Motif Activity (Green Fluorophore) (AID 879; active means well fitted curve in the direction sought with a large enough effect; an effect the other way counts as inactive or inconclusive;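 further: 0% = labeled peptide with Gαi1 and full inhibition = labeled peptide alone without protein; negative values mean loss of peptide binding seen as reduced polarization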); conditions: Galphai1/FITC-RGS12 GoLoco peptide, fluorescence polarization; series mostly up to 57.1 µM
Chain of Guanine nucleotide-binding protein G(i) subunit alpha-1 (Homo sapiens) (P63096 whole entry, looked up): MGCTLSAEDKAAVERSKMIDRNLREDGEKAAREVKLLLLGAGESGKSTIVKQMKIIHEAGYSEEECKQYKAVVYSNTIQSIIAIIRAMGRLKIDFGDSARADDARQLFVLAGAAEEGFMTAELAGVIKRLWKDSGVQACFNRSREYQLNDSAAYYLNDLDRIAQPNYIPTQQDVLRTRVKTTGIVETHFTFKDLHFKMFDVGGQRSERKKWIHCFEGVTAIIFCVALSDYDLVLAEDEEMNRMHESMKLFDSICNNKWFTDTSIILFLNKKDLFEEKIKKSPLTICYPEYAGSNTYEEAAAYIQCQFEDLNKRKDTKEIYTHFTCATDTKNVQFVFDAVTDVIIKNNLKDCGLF
Summary of the method: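 A drop in FITC polarization marked displacement of the FITC-tagged RGS12 GoLoco peptide (10 nM) from Gαi1 (50 nM). Compounds were incubated 10 min at room temperature in Tris pH 7.5 buffer containing 150 mM NaCl, 0.1 mM GDP and 0.05% NP40; unlabeled peptide titration served as control.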

[11] = qHTS Assay for Identification of Small Molecule Agonists for Thrombopoietin (TPO) Signaling Pathway (AID 917; active means well fitted curve in the direction sought with a large enough effect; an effect the other way counts as inactive or inconclusive; further: on the % scale 0 is the no-effect control and ±100 the full control effect); conditions: TPO signaling pathway reporter cells, agonist qHTS; series mostly up to 38.5 µM
Summary of the method: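 Luciferase reporter (Glycoprotein IIb promoter) in IL-3-deprived Ba/F3 cells carrying human TPO receptor; compounds co-added with 26 pM TPO, incubated 24 h, 37 C. Steadylite luminescence measured after 10 min.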

[12] = biological target: Muscarinic acetylcholine receptor M1 (Rattus norvegicus) (UniProt P08482); test: qHTS Assay for Antagonists of Acetylcholine Muscarinic M1 Receptor: Kinetic Measurement of Intracellular Calcium Response (AID 943; active means well fitted curve in the direction sought with a large enough effect; an effect the other way counts as inactive or inconclusive;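 further: Fluo-4 calcium signal as peak divided by basal fluorescence over 4 min; nearly all actives have a fitted effect of over 75% in size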); conditions: M1-expressing cells, kinetic intracellular calcium fluorescence; series mostly up to 35.3 µM
Chain of Muscarinic acetylcholine receptor M1 (Rattus norvegicus) (P08482 whole entry, looked up): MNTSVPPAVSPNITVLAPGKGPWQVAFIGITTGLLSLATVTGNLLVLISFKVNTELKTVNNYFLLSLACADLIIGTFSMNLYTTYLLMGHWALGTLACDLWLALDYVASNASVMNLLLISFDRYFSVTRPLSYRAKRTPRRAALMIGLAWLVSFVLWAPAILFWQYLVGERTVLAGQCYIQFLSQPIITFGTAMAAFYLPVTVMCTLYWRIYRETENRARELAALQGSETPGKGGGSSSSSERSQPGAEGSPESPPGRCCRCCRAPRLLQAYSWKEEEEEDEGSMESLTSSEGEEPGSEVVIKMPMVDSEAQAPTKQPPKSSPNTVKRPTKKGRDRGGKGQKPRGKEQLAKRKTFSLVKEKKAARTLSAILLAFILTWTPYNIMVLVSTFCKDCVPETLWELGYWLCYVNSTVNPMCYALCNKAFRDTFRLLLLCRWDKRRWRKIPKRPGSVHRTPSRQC
Summary of the method: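 Read-out: peak over basal Fluo-4 fluorescence, kinetic at 1 Hz for 4 min after EC80 carbachol (100 nM final). Rat M1-CHO cells, dye loaded 1 h at 37C, compound added 10 min before agonist.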

[13] = biological target: Muscarinic acetylcholine receptor M1 (Rattus norvegicus) (UniProt P08482); test: qHTS Assay for Antagonists of Acetylcholine Muscarinic M1 Receptor: Measurement of IP-One Response (AID 944; active means well fitted curve in the direction sought with a large enough effect; an effect the other way counts as inactive or inconclusive; further: nearly all actives have a fitted effect of over 75% in size); conditions: CHO-M1 cells, IP-One HTRF, antagonist mode; series mostly up to 46.1 µM
Summary of the method: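 Read-out: HTRF competition between d2-IP1 and Eu-cryptate anti-IP1 antibody, emission 620 and 665 nm. Stimulus was carbachol, EC80 (200 nM), for 30 min in M1-CHO cells (rat receptor), after 10 min compound pre-treatment.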

[14] = biological target: Pyruvate kinase (Leishmania mexicana) (UniProt Q27686); test: qHTS Validation Assay for Inhibitors of Leishmania Mexicana Pyruvate Kinase (AID 945; active means well fitted curve in the direction sought with a large enough effect; an effect the other way counts as inactive or inconclusive;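 further: 0% = DMSO only neutral control wells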); conditions: purified L. mexicana pyruvate kinase, enzyme activity, E451W mutant enzyme; series mostly up to 57.5 µM
Chain of Pyruvate kinase (Leishmania mexicana) (Q27686 2-499 E452W): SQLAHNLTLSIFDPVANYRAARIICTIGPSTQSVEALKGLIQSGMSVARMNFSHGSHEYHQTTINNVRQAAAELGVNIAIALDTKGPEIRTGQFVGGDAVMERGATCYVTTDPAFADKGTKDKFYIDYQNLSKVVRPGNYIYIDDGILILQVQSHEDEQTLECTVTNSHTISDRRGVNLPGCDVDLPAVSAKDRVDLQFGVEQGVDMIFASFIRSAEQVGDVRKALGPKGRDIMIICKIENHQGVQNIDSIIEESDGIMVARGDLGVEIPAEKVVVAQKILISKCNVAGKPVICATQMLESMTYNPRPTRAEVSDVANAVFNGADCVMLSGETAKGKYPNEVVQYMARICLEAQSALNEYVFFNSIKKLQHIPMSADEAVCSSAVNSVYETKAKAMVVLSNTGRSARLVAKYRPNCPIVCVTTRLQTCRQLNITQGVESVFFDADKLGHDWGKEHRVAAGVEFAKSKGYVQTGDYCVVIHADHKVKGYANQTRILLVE
Summary of the method: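 Substrate mix (0.5 mM PEP, 0.1 mM ADP, 7 mM MgCl2, 50 mM KCl, pH 7.2 imidazole) received compound by pin tool, then 0.2 nM LmPYK E451W. After 1 h at room temperature, PKLight was added and luminescence measured.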

[15] = biological target: Pyruvate kinase PKM (Homo sapiens) (UniProt P14618); test: qHTS Assay for Activators of Human Muscle Pyruvate Kinase (AID 954; active means well fitted curve in the direction sought with a large enough effect, not every such curve was filed as active;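 further: 0% = uninhibited enzyme and -100% = no enzyme or full thiadiazolimine inhibition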); conditions: purified human muscle pyruvate kinase, luciferase-coupled luminescence, 1 h; series mostly up to 57.5 µM
Chain of Pyruvate kinase PKM (Homo sapiens) (P14618 whole entry, looked up): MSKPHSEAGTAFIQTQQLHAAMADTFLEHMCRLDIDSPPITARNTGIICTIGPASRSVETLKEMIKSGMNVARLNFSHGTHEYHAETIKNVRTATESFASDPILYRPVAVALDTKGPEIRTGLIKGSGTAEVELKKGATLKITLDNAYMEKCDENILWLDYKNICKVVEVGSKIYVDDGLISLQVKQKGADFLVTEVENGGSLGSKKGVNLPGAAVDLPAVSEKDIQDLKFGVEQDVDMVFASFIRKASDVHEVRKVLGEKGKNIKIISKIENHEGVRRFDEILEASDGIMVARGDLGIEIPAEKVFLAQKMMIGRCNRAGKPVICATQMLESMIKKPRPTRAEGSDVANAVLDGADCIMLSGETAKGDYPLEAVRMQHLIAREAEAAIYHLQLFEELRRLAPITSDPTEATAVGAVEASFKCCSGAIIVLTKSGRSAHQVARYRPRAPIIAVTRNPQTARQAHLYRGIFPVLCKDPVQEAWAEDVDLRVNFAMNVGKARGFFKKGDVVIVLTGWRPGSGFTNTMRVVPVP
Summary of the method: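 Compound pinned into substrate mix (0.5 mM PEP, 0.1 mM ADP), then 0.1 nM PKM2 added; 1 h, RT. Stop/detection luciferase reagent added, luminescence read. Normalized to no-inhibition and no-enzyme or reference-inhibitor controls.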

[16] = biological target: Alpha-galactosidase A (Homo sapiens) (UniProt P06280); test: Counterscreen for Glucocerebrosidase Inhibitors: qHTS Assay for Human alpha-Galactosidase at pH 4.5 (AID 992; active means well fitted curve in the direction sought with a large enough effect; an effect the other way counts as inactive or inconclusive; further: 0% is about no effect); conditions: purified enzyme, fluorogenic substrate; series mostly up to 76.9 µM
Chain of Alpha-galactosidase A (Homo sapiens) (P06280 whole entry, looked up): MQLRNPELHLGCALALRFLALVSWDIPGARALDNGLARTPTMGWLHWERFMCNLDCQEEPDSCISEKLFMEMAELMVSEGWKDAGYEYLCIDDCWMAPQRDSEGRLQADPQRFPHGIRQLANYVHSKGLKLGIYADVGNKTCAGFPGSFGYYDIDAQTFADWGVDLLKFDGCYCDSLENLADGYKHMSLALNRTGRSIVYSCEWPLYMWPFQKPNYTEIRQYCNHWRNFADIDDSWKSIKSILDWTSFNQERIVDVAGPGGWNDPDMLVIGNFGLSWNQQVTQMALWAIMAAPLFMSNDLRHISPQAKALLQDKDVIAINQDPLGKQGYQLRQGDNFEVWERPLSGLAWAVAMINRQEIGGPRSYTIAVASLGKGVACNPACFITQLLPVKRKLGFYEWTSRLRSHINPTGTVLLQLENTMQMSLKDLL
Summary of the method: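 Steps: enzyme (2 nM final), then compound across 0.7 nM to 77 uM, then 80 uM fluorogenic galactopyranoside substrate; incubate 20 min at room temperature; quench at pH 10; measure fluorescence at 365/440 nm.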

[17] = biological target: alpha-glucosidase (Oryza sativa, rice) (UniProt Q653V4); test: Counterscreen for Glucocerebrosidase Inhibitors: qHTS Assay for Rice alpha-Glucosidase at pH 5.0 (AID 997; active means well fitted curve in the direction sought with a large enough effect; an effect the other way counts as inactive or inconclusive;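 further: 0% = full activity with enzyme and -100% = basal without enzyme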); conditions: rice alpha-glucosidase enzyme activity; series mostly up to 76.9 µM
Summary of the method: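 Endpoint fluorogenic assay at pH 5.0: compounds (0.7 nM to 77 uM) titrated against 4 nM rice enzyme and 400 uM 4-MU-alpha-glucoside for 20 min at room temperature; NaOH/glycine stop, read ex 365/em 440 nm, Hill-fitted AC50.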

[18] = at 7.69 µM (top of the series) unless noted

O=C(O)CNC(=O)c1ccc([As](=O)(O)O)cc1
inactive: Potency [1] > 11.4 µM | activity change, negative = inhibition [2, 18] 9.68% | activity change, negative = inhibition [3, 18] 7.56% | activity, negative = inhibition [4, 18] 12.9% | Potency [5] > 46 µM | activity change, negative = inhibition [6] 36.2% [at 11.4 µM] | outcome [7]

C[C@@H]1O[C@H]1P(=O)(O)O
inactive: activity change, negative = inhibition [2, 18] 0.559% [at 38 µM] | Potency [8] | activity change, negative = inhibition [3, 18] 6.57% [at 38 µM] | activity, negative = inhibition [4, 18] 22.2% [at 38 µM] | Potency [5] > 46 µM | Potency [9] > 46 µM | Potency [6] | outcome [7] | outcome [10] | outcome [11] | Potency [12] | Potency [13] | outcome [14] | outcome [15] | outcome [16] | outcome [17]

C[C@@H](Cc1ccc(O)cc1)NC[C@@H](O)c1cc(O)cc(O)c1
inactive: activity change, negative = inhibition ([2]; at 17.2 µM (top of the series)) -20.6% | activity change, negative = inhibition ([2]; at 38 µM (top of the series)) -23% | Potency [8] | activity change, negative = inhibition ([3]; at 17.2 µM (top of the series)) -2.14% | activity change, negative = inhibition ([3]; at 38 µM (top of the series)) -6.03% | activity, negative = inhibition ([4]; at 17.2 µM (top of the series)) -8.37% | activity, negative = inhibition ([4]; at 38 µM (top of the series)) -28.1% | Potency [5] > 46 µM and > 20.6 µM | Potency [6] | outcome [7] | outcome [10] | outcome [11] | Potency [12] | Potency [13] | outcome [14] | outcome [15] | outcome [16] | outcome [17]

O=C1C[C@@H]2OCC=C3CN4CC[C@]56c7ccccc7N1[C@@H]5[C@@H]2[C@H]3C[C@H]46 (tested in a mixture with another compound)
inactive: Potency [1] > 11.4 µM | activity change, negative = inhibition [2, 18] 5.95% | activity change, negative = inhibition [6] 1.78% [at 11.4 µM] | outcome [7]

CCNCCC1(CC)C(=O)NC(=O)NC1=O
inactive: Potency [1] > 11.4 µM | activity change, negative = inhibition [2, 18] 0.916% | activity change, negative = inhibition [3, 18] 11.4% | activity, negative = inhibition [4, 18] 2.13% | Potency [5] > 46 µM | activity change, negative = inhibition [6] 3.87% [at 11.4 µM] | outcome [7]

CS(=O)(=O)O[C@H]1CN2CCC1CC2
inactive: Potency [1] > 11.4 µM | Potency [8] | activity change, negative = inhibition [3, 18] -10.5% | activity, negative = inhibition [4, 18] -2.65% | Potency [5] > 46 µM | Potency [9] > 9.22 µM | outcome [7]
